Test results taken from PubChem BioAssay (NCATS).
Records with an inconclusive call do not appear. Calls of active or inactive are those of the source. Unless noted, calls come from the whole dose curve; as a rule, active = well fitted curve in the direction sought with a large enough effect; inconclusive = small, poorly fitted or top-dose-only effect, or another doubt; inactive = no such curve, though single readings can be large; an effect the other way counts as inactive or inconclusive.

Columns and labels:
[1] = AP1 Signaling Pathway (AID 357; active = well fitted curve in either direction with a large enough effect, not every such curve was filed as active;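 note: ME-180 reporter cells stimulated with EGF at its EC50 level; % is set by controls: 0 for no effect and ±100 for the full control effect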); conditions: ME-180 AP-1-bla reporter, EGF-induced, beta-lactamase ratio, 5 h; at 7.69 µM (top of the series) unless noted
Summary of the method: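 First, ME-180 AP-1-bla cells were cultured overnight at 37 °C in low-serum Opti-MEM. Next, titrated compounds with EC50 EGF were incubated 5 hours. Finally, CCF4 was added for 2.5 hours and the 460/530 nm ratio recorded.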

[2] = biological target: Cytochrome P450 1A2 (Homo sapiens) (UniProt P05177); test: p450-cyp1a2 (AID 410; calls by dose curve; note: potency is the fitted concentration of half-maximal effect)
Summary of the method: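 20nM CYP1A2, 100uM Luciferin-ME (=Km), 100mM KPO4; cpd 10 min RT; +NADPH regen, 60 min RT; stop/detect 20 min; luminescence. Normalized to furafylline 57 uM = full inhibition.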

[3] = NFAT Signaling Pathway (AID 444; active = well fitted curve in either direction with a large enough effect, not every such curve was filed as active;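 note: carbachol stimulus at about its EC50 of 1 µM final; % is set by controls: 0 for no effect and ±100 for the full control effect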); conditions: Jurkat NFAT-bla M1, carbachol, beta-lactamase ratio, 5 h; at 7.69 µM (top of the series) unless noted
Summary of the method: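 Jurkat cells with NFAT-driven β-lactamase reporter and co-expressed M1 receptor, stimulated with carbachol (final 1 uM, ~EC50), compound titration, 5 h at 37 °C. CCF4 loaded 1 h at RT; 460/530 nm ratio gave %activity and AC50.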

[4] = Stat Signaling Pathway (AID 446; active = well fitted curve in either direction with a large enough effect, not every such curve was filed as active;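 note: ME-180 cervical cancer cells given 40 pM IL-6 alongside compound; SIE-controlled beta-lactamase reporter measured as 460/530 nm FRET emission ratio; % is set by controls: 0 for no effect and ±100 for the full control effect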); conditions: ME-180 SIE beta-lactamase reporter, IL-6 stimulated, 5 h; at 7.69 µM (top of the series) unless noted
Summary of the method: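 FRET read-out (405 nm excitation, 460/530 nm emission) of a beta-lactamase reporter under a STAT-inducible element in ME-180 cervical carcinoma cells. Cells with compound receive 40 pM IL-6 for 5 h. Values are normalised to AC90 stimulation and AC90 JAK-inhibitor controls.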

[5] = biological target: Glucocorticoid receptor (Homo sapiens) (UniProt P04150); test: GR-GFP Redistribution (AID 450;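 active = compounds whose dose series gives a full or clear partial fitted curve of increased nuclear translocation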; note: potency is the fitted concentration of half-maximal effect); conditions: U2OS GR-GFP nuclear translocation, laser cytometry, 2 h
Sequence of Glucocorticoid receptor (Homo sapiens) (P04150 whole entry, looked up, the tested form may be a part): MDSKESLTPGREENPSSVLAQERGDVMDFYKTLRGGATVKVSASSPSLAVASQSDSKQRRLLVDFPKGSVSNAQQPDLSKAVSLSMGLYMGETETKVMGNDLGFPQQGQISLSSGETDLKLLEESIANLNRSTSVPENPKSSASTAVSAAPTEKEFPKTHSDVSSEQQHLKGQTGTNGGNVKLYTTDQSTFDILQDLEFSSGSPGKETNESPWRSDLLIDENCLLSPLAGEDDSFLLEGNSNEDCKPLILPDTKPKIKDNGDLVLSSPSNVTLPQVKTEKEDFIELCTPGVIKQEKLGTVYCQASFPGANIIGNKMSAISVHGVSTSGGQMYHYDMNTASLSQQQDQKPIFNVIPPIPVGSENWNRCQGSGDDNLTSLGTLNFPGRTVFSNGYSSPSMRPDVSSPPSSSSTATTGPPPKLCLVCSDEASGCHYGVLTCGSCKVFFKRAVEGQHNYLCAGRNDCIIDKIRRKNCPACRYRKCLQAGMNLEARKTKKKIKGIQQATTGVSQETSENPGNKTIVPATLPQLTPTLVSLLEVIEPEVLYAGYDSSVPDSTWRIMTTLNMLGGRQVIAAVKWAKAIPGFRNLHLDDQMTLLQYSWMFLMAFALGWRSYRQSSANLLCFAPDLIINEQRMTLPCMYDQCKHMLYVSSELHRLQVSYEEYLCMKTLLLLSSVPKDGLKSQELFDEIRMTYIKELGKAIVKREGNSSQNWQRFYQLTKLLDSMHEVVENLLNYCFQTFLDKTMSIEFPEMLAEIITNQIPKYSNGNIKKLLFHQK

[6] = biological target: Glucocorticoid receptor (Homo sapiens) (UniProt P04150); test: GR-EFC Redistribution (AID 451; calls by dose curve; note: potency is the fitted concentration of half-maximal effect); conditions: CHO-K1 GR-EFC translocation, beta-gal luminescence, 2 h
Summary of the method: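 CHO-K1 cells expressing nuclear EA and GR-ED fragments of b-gal; compounds titrated up to 46 uM final, 2 h at 37 C. GR nuclear translocation read as complemented b-gal luminescence after 1 h RT detection.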

[7] = biological target: Mitogen-activated protein kinase 10 (Mus musculus) (UniProt Q61831); test: JNK3 AlphaScreen Assay (AID 530; active = well fitted curve in either direction with a large enough effect, not every such curve was filed as active;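 note: kinase came from lysate of stimulated human HepG2 cells; signal reports phosphorylation of biotinylated GST-cJun 1-79 at Ser73 with 10 µM ATP; % is set by controls: 0 for no effect and ±100 for the full control effect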)
Summary of the method: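 HepG2 lysate (IL-1b/TNFa pre-activated) + biotin-GST-cJun 1-79 + anti-pSer73 cJun; cpd titration, 15 min RT; ATP 10 uM start; Tris pH 7.6, MgCl2, DTT, vanadate; beads in EDTA buffer; AlphaScreen.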

[8] = biological target: 3',5'-cyclic-AMP phosphodiesterase 4B (Homo sapiens) (UniProt Q07343); test: qHTS Assay for Inhibitors of PDE-IV (AID 607; active = well fitted activation curve with a large enough effect in the main read-out, with a control signal flat, not every such curve was filed as active; note: % of control where 0% means no effect)
Sequence of 3',5'-cyclic-AMP phosphodiesterase 4B (Homo sapiens) (Q07343 whole entry, looked up): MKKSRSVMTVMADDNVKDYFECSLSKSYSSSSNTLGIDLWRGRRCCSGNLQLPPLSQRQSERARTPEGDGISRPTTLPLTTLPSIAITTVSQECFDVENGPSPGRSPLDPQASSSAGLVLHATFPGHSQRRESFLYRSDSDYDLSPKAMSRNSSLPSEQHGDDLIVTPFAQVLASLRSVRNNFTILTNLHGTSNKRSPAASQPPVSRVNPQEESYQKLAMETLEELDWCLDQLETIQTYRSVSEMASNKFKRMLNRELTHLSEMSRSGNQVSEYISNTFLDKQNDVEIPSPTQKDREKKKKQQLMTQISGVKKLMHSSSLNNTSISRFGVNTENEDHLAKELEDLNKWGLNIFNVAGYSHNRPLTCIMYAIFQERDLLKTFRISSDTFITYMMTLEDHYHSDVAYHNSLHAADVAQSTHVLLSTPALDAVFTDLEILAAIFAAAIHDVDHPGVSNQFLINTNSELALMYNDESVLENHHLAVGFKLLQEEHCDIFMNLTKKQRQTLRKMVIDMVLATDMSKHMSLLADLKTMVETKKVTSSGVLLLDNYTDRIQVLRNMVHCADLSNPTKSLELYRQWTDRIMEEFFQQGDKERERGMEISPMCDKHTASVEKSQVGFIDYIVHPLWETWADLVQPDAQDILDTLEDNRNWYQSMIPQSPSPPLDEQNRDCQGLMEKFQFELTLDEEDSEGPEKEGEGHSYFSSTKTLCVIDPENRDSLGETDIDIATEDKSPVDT
Summary of the method: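 Cell-based read-out of cAMP via a modified cyclic nucleotide-gated channel and membrane potential dye (535/590 nm) in HEK293 cells expressing PDE4 endogenously. Compounds tested up to 22.9 uM final; 100 uM RO 20-1724 reference.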

[9] = biological target: Cytochrome P450 3A4 (Homo sapiens) (UniProt P08684); test: qHTS Assay for Activators of Cytochrome P450 3A4 (AID 885); note: nearly all actives have a fitted effect of over 65% in size
Sequence of Cytochrome P450 3A4 (Homo sapiens) (P08684 whole entry, looked up): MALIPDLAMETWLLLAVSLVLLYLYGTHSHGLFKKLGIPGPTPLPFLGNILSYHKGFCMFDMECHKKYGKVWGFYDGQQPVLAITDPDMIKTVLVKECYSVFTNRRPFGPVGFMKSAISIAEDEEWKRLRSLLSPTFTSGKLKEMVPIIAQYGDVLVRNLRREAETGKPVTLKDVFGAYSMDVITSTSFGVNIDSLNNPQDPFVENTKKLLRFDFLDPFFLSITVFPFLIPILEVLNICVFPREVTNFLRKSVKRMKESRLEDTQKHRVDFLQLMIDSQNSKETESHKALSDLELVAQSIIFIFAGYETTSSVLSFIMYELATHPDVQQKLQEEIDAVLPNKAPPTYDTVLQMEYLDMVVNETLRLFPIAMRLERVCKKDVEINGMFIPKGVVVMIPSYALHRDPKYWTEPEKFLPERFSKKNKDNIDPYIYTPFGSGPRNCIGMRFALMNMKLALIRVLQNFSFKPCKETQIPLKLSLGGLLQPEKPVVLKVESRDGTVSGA
Summary of the method: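 Luminescent readout of luciferin formed from 25 uM Luciferin-PPXE (KM level) by 20 nM CYP3A4 in 200 mM KPO4, with 60 min NADPH-driven reaction at room temperature after 10 min compound exposure. Ketoconazole (57 uM) defined 100% inhibition.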

[10] = biological target: Dual specificity protein kinase CLK4 (Homo sapiens) (UniProt Q9HAZ1); test: qHTS Assay for Inhibitors of CDC-like Kinase 4 (Kinase-Glo Assay) (AID 1770); note: nearly all actives have a fitted effect of over 65% in size; note: potency is the fitted concentration of half-maximal effect
Sequence of Dual specificity protein kinase CLK4 (Homo sapiens) (Q9HAZ1 whole entry, looked up): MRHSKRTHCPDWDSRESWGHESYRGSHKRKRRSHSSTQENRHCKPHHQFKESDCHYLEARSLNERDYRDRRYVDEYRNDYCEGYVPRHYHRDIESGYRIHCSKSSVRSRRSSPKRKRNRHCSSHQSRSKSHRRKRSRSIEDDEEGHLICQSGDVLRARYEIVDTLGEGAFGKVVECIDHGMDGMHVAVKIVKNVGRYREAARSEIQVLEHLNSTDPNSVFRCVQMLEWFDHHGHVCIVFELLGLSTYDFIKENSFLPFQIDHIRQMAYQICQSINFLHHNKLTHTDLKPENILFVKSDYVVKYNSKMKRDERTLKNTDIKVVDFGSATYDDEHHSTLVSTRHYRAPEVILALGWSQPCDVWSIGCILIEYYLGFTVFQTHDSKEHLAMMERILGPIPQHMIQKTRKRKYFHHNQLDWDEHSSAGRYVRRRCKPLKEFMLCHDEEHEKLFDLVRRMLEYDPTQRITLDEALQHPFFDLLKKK
Summary of the method: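 Clk4 25 nM, RS peptide 100 uM, ATP 1 uM, pH 7.5 Tris, 10 mM MgCl2, 2.5 mM DTT; 4.5 h RT; ATP depletion read by Kinase-Glo luminescence.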

[11] = biological target: Dual specificity protein kinase CLK4 (Homo sapiens) (UniProt Q9HAZ1); test: qHTS Assay for Inhibitors of CDC-like Kinase 4 (ADP-Glo Assay) (AID 1771); note: nearly all actives have a fitted effect of over 70% in size; note: potency is the fitted concentration of half-maximal effect
Summary of the method: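 25 nM Clk4, 100 uM RS peptide, 1 uM ATP (final); 2 mM MgCl2, 0.5 mM EGTA, 2.5 mM DTT, 0.01% Triton X-100; 1 hr RT. ADP-Glo readout: ATP depletion 45 min, conversion/luciferase 30 min, luminescence.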

[12] = biological target: Dual specificity protein kinase CLK4 (Homo sapiens) (UniProt Q9HAZ1); test: qHTS Assay for Inhibitors of CDC-like Kinase 4 (ADP-FP Assay) (AID 1795); note: nearly all actives have a fitted effect of over 60% in size; note: potency is the fitted concentration of half-maximal effect
Summary of the method: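 Kinase activity was followed as ADP output, converted from fluorescence polarization with a calibration curve. Reactions ran one hour at low ATP (1 uM) with RS peptide substrate.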

[13] = Primary qHTS for small molecule stabilizers of the endoplasmic reticulum resident proteome: Secreted ER Calcium Modulated Protein (SERCaMP) assay (AID 1508630); note: % is set by controls: 0 for no effect and ±100 for the full control effect
Summary of the method: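 The SH-SY5Y reporter protocol was run at 3 concentrations up to 38.3 uM (primary) or 11 concentrations (follow-up): 16 h compound, 100 nM thapsigargin for 4 h, then extracellular luciferase luminescence.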

[14] = biological target: Cytochrome P450 2D6 (Homo sapiens) (UniProt P10635); test: qHTS Assay for Inhibitors and Substrates of Cytochrome P450 2D6 (AID 891); note: potency is the fitted concentration of half-maximal effect; nearly all actives have a fitted effect of over 60% in size
Sequence of Cytochrome P450 2D6 (Homo sapiens) (P10635 whole entry, looked up): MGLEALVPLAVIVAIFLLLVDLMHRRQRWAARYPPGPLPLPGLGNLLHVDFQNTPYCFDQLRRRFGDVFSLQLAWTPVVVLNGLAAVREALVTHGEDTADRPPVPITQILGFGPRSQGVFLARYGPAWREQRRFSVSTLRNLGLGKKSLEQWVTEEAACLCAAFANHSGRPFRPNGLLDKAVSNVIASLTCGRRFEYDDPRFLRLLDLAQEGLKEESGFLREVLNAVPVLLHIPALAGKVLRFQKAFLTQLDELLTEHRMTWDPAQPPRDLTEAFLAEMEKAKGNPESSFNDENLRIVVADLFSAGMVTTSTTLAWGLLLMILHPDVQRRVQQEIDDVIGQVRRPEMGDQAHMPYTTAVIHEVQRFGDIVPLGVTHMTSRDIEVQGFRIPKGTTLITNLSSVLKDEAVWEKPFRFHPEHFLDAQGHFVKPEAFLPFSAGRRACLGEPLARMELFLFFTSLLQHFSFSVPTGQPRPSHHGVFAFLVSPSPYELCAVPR
Summary of the method: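 Luminescent read-out of luciferin formed by 5 nM human CYP2D6 demethylating 30 uM Luciferin-ME EGE (Km level) over 60 min at room temperature after NADPH regeneration addition. Data normalized to full inhibition by 1.43 uM quinidine.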

[15] = biological target: Cytochrome P450 2C19 (Homo sapiens) (UniProt P33261); test: qHTS Assay for Inhibitors and Substrates of Cytochrome P450 2C19 (AID 899); note: potency is the fitted concentration of half-maximal effect; nearly all actives have a fitted effect of over 60% in size
Sequence of Cytochrome P450 2C19 (Homo sapiens) (P33261 whole entry, looked up): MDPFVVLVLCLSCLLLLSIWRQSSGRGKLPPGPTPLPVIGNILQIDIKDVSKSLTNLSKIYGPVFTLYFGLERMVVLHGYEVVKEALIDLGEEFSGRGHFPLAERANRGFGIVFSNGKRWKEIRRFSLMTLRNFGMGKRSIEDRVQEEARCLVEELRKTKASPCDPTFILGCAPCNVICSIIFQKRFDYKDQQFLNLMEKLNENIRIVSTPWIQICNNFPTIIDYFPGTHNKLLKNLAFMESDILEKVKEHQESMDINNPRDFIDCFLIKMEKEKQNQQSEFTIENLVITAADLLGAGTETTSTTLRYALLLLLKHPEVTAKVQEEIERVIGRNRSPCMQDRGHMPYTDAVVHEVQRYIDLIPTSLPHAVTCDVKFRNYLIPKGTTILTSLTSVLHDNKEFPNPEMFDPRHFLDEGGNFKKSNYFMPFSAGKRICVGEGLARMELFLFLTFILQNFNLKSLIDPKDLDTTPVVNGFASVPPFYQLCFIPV
Summary of the method: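 5 nM human CYP2C19 with 10uM Luciferin-H EGE (at KM) in 50mM KPO4, compound preincubated 10 min at 37C, then NADPH regeneration for 60 min at 37C. Luciferin read by luminescence after detection reagent; normalized to 57uM ketoconazole as full inhibition.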

[16] = qHTS Assay for Identification of Small Molecule Agonists for Hypoxia Response Element Signaling Pathway (AID 914; active = well fitted activation curve with a large enough effect in the signal ratio, with a control signal flat, not every such curve was filed as active; the % refers to the signal ratio; note: % of control where 0% means no effect); conditions: ME-180 (cervical carcinoma) HRE-bla reporter, beta-lactamase ratio, CoCl2, 17 h; activation: active compounds read high
Summary of the method: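 HRE-bla ME-180 cells, overnight plating in Opti-MEM with 0.5% dialyzed FBS; cpd titration + EC50 CoCl2, 17 h, 37 degrees Celsius; CCF4 2.5 h RT; 460/530 nm ratio; AC50.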

[17] = biological target: Cytochrome P450 3A4 (Homo sapiens) (UniProt P08684); test: qHTS Assay for Inhibitors and Substrates of Cytochrome P450 3A4 (AID 884); note: potency is the fitted concentration of half-maximal effect; nearly all actives have a fitted effect of over 50% in size
Summary of the method: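 Luminescent readout of luciferin produced by CYP3A4 (20 nM) dealkylation of Luciferin-PPXE, 25 uM (its KM). NADPH-driven reaction ran 60 min at RT after 10 min compound preincubation; data scaled to 57 uM ketoconazole as 100% inhibition.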

[18] = biological target: Ubiquitin carboxyl-terminal hydrolase 1 (Homo sapiens) (UniProt O94782); test: Inhibitors of USP1/UAF1: Pilot qHTS (AID 504865);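 note: rhodamine fluorescence freed from ubiquitin-rhodamine substrate followed over time; top concentration of the series differs between compounds; % is set by controls: 0 for no effect and ±100 for the full control effect; nearly all actives have a fitted effect of over 35% in size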
Sequence of Ubiquitin carboxyl-terminal hydrolase 1 (Homo sapiens) (O94782 whole entry, looked up): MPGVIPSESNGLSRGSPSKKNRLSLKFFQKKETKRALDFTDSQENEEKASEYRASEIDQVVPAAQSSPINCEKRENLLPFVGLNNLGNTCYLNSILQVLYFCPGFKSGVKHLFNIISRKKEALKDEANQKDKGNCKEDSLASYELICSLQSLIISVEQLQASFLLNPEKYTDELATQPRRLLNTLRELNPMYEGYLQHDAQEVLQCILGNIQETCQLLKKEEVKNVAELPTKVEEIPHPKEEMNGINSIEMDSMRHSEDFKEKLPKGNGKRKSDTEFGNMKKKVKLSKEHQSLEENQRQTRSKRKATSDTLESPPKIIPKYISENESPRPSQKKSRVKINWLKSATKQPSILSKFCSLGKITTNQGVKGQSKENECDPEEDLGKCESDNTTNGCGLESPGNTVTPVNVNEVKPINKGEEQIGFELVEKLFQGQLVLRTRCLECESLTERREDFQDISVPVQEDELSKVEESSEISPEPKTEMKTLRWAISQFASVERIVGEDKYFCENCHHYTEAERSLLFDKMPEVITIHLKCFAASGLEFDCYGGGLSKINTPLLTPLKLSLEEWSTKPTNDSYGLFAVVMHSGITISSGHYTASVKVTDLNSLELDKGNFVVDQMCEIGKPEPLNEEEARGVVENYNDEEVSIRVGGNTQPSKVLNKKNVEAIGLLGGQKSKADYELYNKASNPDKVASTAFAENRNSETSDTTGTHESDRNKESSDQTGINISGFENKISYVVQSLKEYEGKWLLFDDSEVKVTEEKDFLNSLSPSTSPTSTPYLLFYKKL
Summary of the method: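 Enzyme-free wells gave the negative control, while test wells held 1nM USP1/UAF1 preincubated with compound for 15 min at room temperature. Ub-Rho at 150nM final started the reaction, and fluorescence at 480/540 nm was recorded kinetically.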

[19] = biological target: Cytochrome P450 2C9 (Homo sapiens) (UniProt P11712); test: qHTS Assay for Inhibitors and Substrates of Cytochrome P450 2C9 (AID 883); note: potency is the fitted concentration of half-maximal effect; nearly all actives have a fitted effect of over 60% in size
Summary of the method: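 Human CYP2C9 (10nM) with Luciferin-H at 100uM (its KM) in 25mM KPO4; compound preincubated 10 min at 37C, then NADPH regeneration for 60 min at 37C. Luciferin read by luminescence after detection reagent; normalized to 57uM sulphaphenazole as full inhibition.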

[20] = biological target: Lysosomal acid glucosylceramidase (Homo sapiens) (UniProt P04062); test: Glucocerebrosidase-p2 (AID 348; in the data active = potency below about 10 µM; note: potency is the fitted concentration of half-maximal effect); conditions: purified GBA, blue fluorogenic substrate, 40 min
Sequence of Lysosomal acid glucosylceramidase (Homo sapiens) (P04062 whole entry, looked up): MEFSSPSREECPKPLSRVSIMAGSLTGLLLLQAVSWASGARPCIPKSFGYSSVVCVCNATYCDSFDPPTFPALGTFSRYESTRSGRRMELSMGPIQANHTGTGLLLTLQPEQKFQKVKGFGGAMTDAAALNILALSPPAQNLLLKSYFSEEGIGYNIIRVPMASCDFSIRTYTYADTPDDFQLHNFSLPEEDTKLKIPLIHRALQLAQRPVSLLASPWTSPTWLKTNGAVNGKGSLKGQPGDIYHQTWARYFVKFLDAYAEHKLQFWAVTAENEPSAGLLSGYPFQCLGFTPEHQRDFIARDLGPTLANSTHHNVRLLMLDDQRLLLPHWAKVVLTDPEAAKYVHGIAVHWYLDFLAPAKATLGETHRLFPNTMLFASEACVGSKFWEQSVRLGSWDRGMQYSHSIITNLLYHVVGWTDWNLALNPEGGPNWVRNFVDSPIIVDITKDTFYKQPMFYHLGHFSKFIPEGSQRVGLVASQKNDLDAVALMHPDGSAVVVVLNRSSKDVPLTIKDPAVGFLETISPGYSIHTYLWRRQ
Summary of the method: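 Normal human glucocerebrosidase (0.2 nM) with blue fluorogenic substrate (80 uM final) in citrate/phosphate pH 5.9 with 10mM sodium taurocholate, 0.01% tween-20; 40 min RT, NaOH/glycine stop; fluorescence Ex 365/Em 440; AC50 from a titration from 0.6 nM upwards.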

CN1CCN(c2ncc3nc(-c4cn(C)c5ccccc45)c(=O)n(-c4ccccc4)c3n2)CC1
active: Potency [2] 15.8 µM
inactive: activity change, negative = inhibition [1] 2.43% | activity change, negative = inhibition [3] 20% | activity, negative = inhibition [4] 4.99% | Potency [5] > 9.22 µM | Potency [6] > 46 µM | Potency [7] | Potency [8] | Potency [9] | Potency [10] | Potency [11] | Potency [12] | outcome [13]

COc1cccc(-c2nccc(N(C)Cc3ccco3)n2)c1
active: Potency [2] 0.631 µM | Potency [14] 1.26 µM | Potency [15] 5.01 µM | Potency [10] 8.91 µM | Potency [11] 8.91 µM | Potency [12] 7.94 µM
inactive: activity change, negative = inhibition [1] -11.4% | activity change, negative = inhibition [3] -1.32% | activity, negative = inhibition [4] -2.39% | Potency [5] > 46 µM | Potency [6] > 46 µM | Potency [7] | Potency [8] | Potency [9] | activation [16] -11.6% | outcome [13]

COc1ccccc1CNc1ccnc(-c2ccc(N(C)C)cc2)n1
inactive: activity change, negative = inhibition [1] -10.1% | activity change, negative = inhibition [3] -1.75% | activity, negative = inhibition [4] -10.8% | Potency [5] > 46 µM | Potency [6] > 46 µM | Potency [7] | Potency [8] | Potency [9] | Potency [10] | Potency [11] | Potency [12] | Potency [18] | outcome [13]
active: Potency [2] 0.794 µM | Potency [17] 7.94 µM | Potency [14] 0.501 µM

Cc1ccccc1-c1ccc2ncnc(NCc3cccnc3)c2c1
active: Potency [2] 0.251 µM | Potency [19] 794 nM | Potency [17] 1.58 µM | Potency [14] 2 µM | Potency [15] 1.58 µM | Potency [10] 14.1 µM | Potency [11] 11.2 µM | Potency [12] 11.2 µM
inactive: activity change, negative = inhibition [1] -2.6% | activity change, negative = inhibition [3] 2.06% | activity, negative = inhibition [4] -11% | Potency [5] > 46 µM | Potency [6] > 46 µM | Potency [7] | Potency [8] | Potency [9] | Potency [18] | outcome [13]

COc1ccc(CNc2ccnc(-c3ccoc3)n2)c(OC)c1
inactive: Potency [20] > 11.4 µM | activity change, negative = inhibition [3] 8.22% | activity, negative = inhibition [4] 10.4% | Potency [5] > 46 µM | Potency [6] > 46 µM | Potency [7] | activation [16] 16.3% | Potency [10] | Potency [11] | Potency [12] | Potency [18] | outcome [13]

COc1cccc(Nc2ncc3nc(-c4cc(F)cc(F)c4)c(=O)n(C[C@H]4CCCO4)c3n2)c1
inactive: Potency [20] > 11.4 µM | activity, negative = inhibition [4] -10.3% | Potency [5] > 9.22 µM | Potency [6] > 46 µM | Potency [7] | Potency [8] | Potency [9] | Potency [10] | Potency [11] | Potency [12] | Potency [18] | outcome [13]

O=c1c(-c2ccc(Cl)cc2)nc2cnc(N3CCNCC3)nc2n1CCc1ccccc1
inactive: Potency [20] > 11.4 µM | Potency [5] > 9.22 µM | Potency [6] > 46 µM | Potency [8] | Potency [9] | Potency [10] | Potency [11] | Potency [12] | outcome [13]

O=c1c(-c2cccs2)nc2cncnc2n1Cc1ccc(F)cc1
inactive: activity change, negative = inhibition [1] -19.2% | activity change, negative = inhibition [3] -15.7% | activity, negative = inhibition [4] -3.58% | Potency [5] > 9.22 µM | Potency [6] > 46 µM | Potency [7] | Potency [8] | Potency [9] | Potency [10] | Potency [11] | Potency [12] | Potency [18] | outcome [13]
active: Potency [2] 2.51 µM | Potency [15] 7.94 µM

COc1ccc2[nH]cc(CCNc3ncncc3-c3cccc(NS(C)(=O)=O)c3)c2c1
active: Potency [2] 12.6 µM | Potency [19] 398 nM | Potency [17] 0.398 µM | Potency [14] 3.16 µM | Potency [15] 5.01 µM | Potency [10] 25.1 µM | Potency [11] 35.5 µM | Potency [12] 10 µM
inactive: activity change, negative = inhibition [1] -19.1% | activity change, negative = inhibition [3] 15.3% | activity, negative = inhibition [4] -18.7% | Potency [5] > 46 µM | Potency [6] > 46 µM | Potency [7] | Potency [8] | Potency [9] | Potency [18] | outcome [13]

COc1ccc(CNc2ccnc(-c3ccc(N(C)C)cc3)n2)c(OC)c1
inactive: activity change, negative = inhibition [1] 8.69% | activity change, negative = inhibition [3] -3.37% | activity, negative = inhibition [4] -13.6% | Potency [5] > 46 µM | Potency [6] > 46 µM | Potency [7] | Potency [8] | Potency [9] | Potency [10] | Potency [11] | Potency [12] | Potency [18] | outcome [13]
active: Potency [2] 3.16 µM

O=c1c(-c2ccc(Cl)cc2)nc2cnc(N3CCNCC3)nc2n1-c1ccccc1
active: activity change, negative = inhibition [3] 153% [activator]
inactive: Potency [20] > 11.4 µM | Potency [5] > 9.22 µM | Potency [6] > 46 µM | Potency [8] | Potency [9] | Potency [10] | Potency [11] | Potency [12] | Potency [18] | outcome [13]

Cn1c(=O)c(-c2ccc(Cl)cc2)nc2cnc(N3CCNCC3)nc21
inactive: Potency [20] > 11.4 µM | Potency [5] > 9.22 µM | Potency [6] > 46 µM | Potency [7] | Potency [8] | Potency [9] | Potency [10] | Potency [11] | Potency [12] | Potency [18] | outcome [13]
active: activity change, negative = inhibition [3] 204% [activator]
